The structures appear in SMILES notation. Inconclusive results are not listed. Activity calls are given as the source filed them. No cut-off is given here; in the data, nearly all actives have AC50 up to about 26 µM.

A short description of this test: viability loss in pontine glioma line – cell-based, SU-DIPG-XXV, MIPE5.0, CellTiter-Glo, qHTS, dose response (AID 1347065).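 Note: cells exposed to compound for 48 hours before ATP readout.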 The note with it: CellTiter-Glo ATP luminescence. A general note: In ATP-based viability assays light output follows the ATP content of the culture.
Regarding `N#Cc1ccnc(N2C(=O)CC[C@H]2C(=O)N(c2cncc(F)c2)C(C(=O)NC2CC(F)(F)C2)c2ccccc2Cl)c1` (stereo not given in full), the outcome was inactive. As a reminder, the AC50 is the concentration at which the activity in the assay is half-maximal. For the molecule `Cc1ccc(-c2ccc3ncc4c(c3n2)n(C2CCN(C(=O)[C@H](C)O)CC2)c(=O)n4C)cn1`, the AC50 is 0.186 µM (active). On the same count and under the same terms, the result for `COc1ccc(N(C)c2nc(C)nc3ccccc23)cc1` reads 0.0059 µM (active). Still for that read-out and setting: the result for `C1=C/COCc2cc(ccc2OCCN2CCCC2)Nc2nccc(n2)-c2cccc(c2)COC/1` reads 2.09 µM (active); that for `Cc1ncc(NC(=O)c2cccc(C(F)(F)F)c2)cc1-c1cnc(OC2CCOCC2)c(N2CCOCC2)c1`, 14.8 µM (active). As to `CCCC(CCC)C(=O)Nc1ccn([C@@H]2O[C@H](CO)[C@@H](O)C2(F)F)c(=O)n1`, the molecule was called inactive. Still for that read-out and setting: the value for `CN1C(=O)[C@@H](NC(=O)c2n[nH]c(Cc3ccccc3)n2)COc2ccccc21` was “inactive”. On to `O=C(/C=C/c1ccc2ccc(C(F)(F)F)cc2n1)c1ccncc1`, for which the concentration at half-maximal activity (AC50) was 2.95 µM (active). `CC(C)n1cc(-c2ccc3c(c2)N(C)CC3)c2c(NS(=O)(=O)c3ccn(C)n3)ccnc21`: the molecule was called inactive. With `CN1CCN(c2ccc(Nc3ncc4cc(C#N)c(=O)n(C5CCCC5)c4n3)cc2)CC1`, the AC50 was 5.25 µM (active). Still for that read-out and setting: the result for `CCn1c(=O)c(-c2ccc(-c3cncs3)cc2Cl)cc2cnc(Nc3ccc(N4CCN(C)CC4)cc3)nc21` reads 2.95 µM (active).

Regarding `CS(=O)(=O)c1ccc(Oc2cc(F)cc(C#N)c2)c2c1[C@H](O)C(F)(F)C2`, the molecule was classed as inactive. On to `Cc1ccc(NC(=O)NCc2ccc3c(c2)CN(C2CCC(=O)NC2=O)C3=O)cc1Cl` (stereo not given), for which the AC50 was 0.00186 µM (active). On the same count and under the same terms, the value for `CNCCn1c(=O)c2cc(OC)c(OC)cc2c2cnc3cc4c(cc3c21)OCO4` was 1.52 µM (active).

As to `NS(=O)(=O)NCCNc1nonc1C(=Nc1ccc(F)c(Br)c1)NO`, the outcome was inactive. For `C=CC(=O)N1CCC(Oc2cc3c(Nc4ccc(Cl)c(Cl)c4F)ncnc3cc2OC)CC1`, the AC50 is 3.32 µM (active). The same measure, in the same setting: the value for `NC(=O)/C(=C/n1cnc(-c2cc(C(F)(F)F)cc(C(F)(F)F)c2)n1)c1cncnc1` was 2.35 µM (active); that for `C=C1C(=O)O[C@H]2C[C@H](C)C(/C=C/C(C)=O)=CC[C@H]12` was 4.68 µM (active); that for `O=C1NC(=O)C(c2cnc3ccccn23)=C1c1cn2c3c(cc(F)cc13)CN(C(=O)N1CCCCC1)CC2` was 18.6 µM (active). On to `O=C(NC[C@H](O)CN1CCc2ccccc2C1)c1cc(NC2COC2)ncn1`, for which the call was inactive. On the same count and under the same terms, the value for `C[C@@H]1CC(=O)Nc2cccc(-c3cnn(C(C)(C)C)c3)c2N1` was “inactive”. As to `C[C@@H](Oc1cc(C(=O)Nc2ccc(C(=O)N3CCN(C)CC3)cc2)nnc1N)c1c(Cl)ccc(F)c1Cl`, the AC50 was 0.742 µM (active). Take `CC(C)N(CCCNC(=O)Nc1ccc(C(C)(C)C)cc1)C[C@H]1O[C@@H](n2ccc3c(N)ncnc32)[C@H](O)[C@@H]1O`: the molecule was called inactive.

Take `Cc1cc(Oc2ccc3nc(COc4ccc(CC5SC(=O)NC5=O)cc4)n(C)c3c2)cc(C)c1N` (stereo not given): the outcome was inactive.

For `OC1CCC([C@H](O)C[C@H]2c3c(F)cccc3-c3cncn32)CC1` (stereo not given in full), the result was inactive. In the case of `Cn1cc(-c2ccc(S(=O)(=O)n3ccc(/C=C/C(=O)Nc4ccccc4N)c3)cc2)cn1`, the AC50 was 1.32 µM (active).

In the case of `Cc1ccc(NC(=O)Nc2nnc(Sc3ncnc4cc(OCCCN5CCOCC5)ccc34)s2)cc1`, the AC50 is 1.86 µM (active).

In the case of `Cc1[nH]c(/C=C2\C(=O)Nc3ccc(F)cc32)c(C)c1C(=O)NC[C@H](O)CN1CCOCC1`, the AC50 is 7.42 µM (active). Consider `CN1CCN(Cc2ccc(Nc3ncc(Cl)c(Nc4ccccc4S(=O)(=O)N(C)C)n3)cc2)CC1`, for which the AC50 is 0.135 µM (active). Same read-out and setting: the result for `O=S(=O)(Nc1ccc(-c2cccnc2)c2cccnc12)c1cccc(C(F)(F)F)c1` reads 14.8 µM (active); that for `COc1cccc2c1C(=O)c1c(O)c3c(c(O)c1C2=O)C[C@@](O)(/C(CO)=N/NC(=O)CCCCCN1C(=O)C=CC1=O)C[C@@H]3O[C@H]1C[C@H](N)[C@H](O)[C@H](C)O1`, 14.8 µM (active). As for `CC(C)(C)C(=O)CN1C(=O)[C@H](NC(=O)Nc2cccc(C(=O)O)c2)CN(C2CCCCC2)c2ccccc21`, the call was inactive.

As to `CC(C)(NS(=O)(=O)c1ccc2c(Cl)cnc(N=C(N)N)c2c1)C(=O)O`, the molecule was called inactive. Still for that read-out and setting: the result for `COC(=O)N(C)c1c(N)nc(-c2nn(Cc3ccccc3F)c3ncccc23)nc1N` reads “inactive”; that for `C[C@H]1CN(C[C@H](Cc2ccccc2)C(=O)NCC(=O)O)CC[C@@]1(C)c1cccc(O)c1`, “inactive”.

These data come from PubChem BioAssay.
